Screens deposited in PubChem by several laboratories.
Only some compounds are listed: those with a hit (about 2% of all), similar ones and a draw of the others.
Neddyl block – inhibitors of cullin neddylation, primary screen, biochemical, TR-FRET, uHTS, NAE and Ubc12. NEDD8-conjugating enzyme Ubc12 (Homo sapiens) + NEDD8-activating enzyme E1 regulatory …. inhibition, % at 25 µM. 0.58% of 360,000 active. AID 651699, 2012; in the data active means inhibition above about 36%
DAGLB inh – DAGLB lipase inhibitors, primary screen, biochemical, fluorescence, HTS; HEK293T DAGLB membrane lysate, EnzChek fluorogenic substrate; inhibition, % at 5.17 µM; 0.059% of 340,000 active; AID 504411, 2011; in the data active means inhibition above about 34%
Target sequence (Q8NCG7 whole entry, looked up): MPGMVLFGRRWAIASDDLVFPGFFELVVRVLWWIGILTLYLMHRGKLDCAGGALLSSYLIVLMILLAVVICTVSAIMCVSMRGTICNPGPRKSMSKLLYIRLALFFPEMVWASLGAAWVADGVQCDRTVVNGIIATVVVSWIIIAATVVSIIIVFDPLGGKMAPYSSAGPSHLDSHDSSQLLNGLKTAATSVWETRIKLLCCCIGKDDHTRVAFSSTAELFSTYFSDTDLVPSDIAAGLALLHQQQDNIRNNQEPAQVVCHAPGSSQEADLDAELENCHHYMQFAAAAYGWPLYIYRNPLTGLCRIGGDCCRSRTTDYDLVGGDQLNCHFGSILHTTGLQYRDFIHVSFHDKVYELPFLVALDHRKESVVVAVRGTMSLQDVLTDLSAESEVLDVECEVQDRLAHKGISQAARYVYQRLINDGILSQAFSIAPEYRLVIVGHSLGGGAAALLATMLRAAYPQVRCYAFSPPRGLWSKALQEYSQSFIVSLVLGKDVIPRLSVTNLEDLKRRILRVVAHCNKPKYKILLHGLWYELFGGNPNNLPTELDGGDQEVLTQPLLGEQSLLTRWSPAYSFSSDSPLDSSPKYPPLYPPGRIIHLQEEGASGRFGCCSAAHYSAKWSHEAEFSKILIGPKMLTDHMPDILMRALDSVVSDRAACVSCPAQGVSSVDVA
ARNT TACC3 PPI – disruptors of ARNT/TACC3 protein interaction, primary screen, biochemical, AlphaScreen, single concentration; inhibition, % at 9.99 µM; AlphaScreen His-ARNT PAS-B/GST-TACC3 binding, luminescence; TACC3 fragment carries E629A point mutation; 0.66% of 390,000 active;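 active means mean inhibition of replicates at least 50% and at least half of replicates each reaching 50%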
NadD inh – inhibitors of S. aureus NadD, primary screen, biochemical, colorimetric, uHTS; Nicotinate-nucleotide adenylyltransferase NadD (Staphylococcus aureus N315); purified NadD enzyme, colorimetric absorbance read-out; inhibition, % at 20 µM; 0.78% of 360,000 active; AID 602399, 2012; in the data active means inhibition above about 26%
HGIII-sPLA2 inh – human group III sPLA2 inhibitors, primary screen, biochemical, QFRET, BODIPY PC-A2 liposome substrate. AID 743126, 2013. Group 3 secretory phospholipase A2 (Homo sapiens), Q9NZ20. inhibition, % at 12.2 µM. 0.56% of 370,000 active. QFRET BODIPY PC-A2 liposome hydrolysis, fluorescence;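 active means inhibition above mean plus 3 SD of compounds lying within the high and low control bounds, cut at about 19% in these data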
sPLA2 confirm – human group III sPLA2 inhibitors, confirmation, biochemical, QFRET, triplicate; shares compounds with HGIII-sPLA2 inh; recombinant hGIII-sPLA2, BODIPY PC-A2 QFRET fluorescence; inhibition, % at 12.2 µM; 34% of 2,000 active; AID 743280, 2014;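 active means mean inhibition across triplicates above the hit cutoff set in the earlier primary screen, cut at about 19% in these data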
535nm interf – 535nm fluorescence optical interference, confirmation, artefact control for HGIII-sPLA2 inhibitor project, biochemical, QFRET. shares compounds with HGIII-sPLA2 inh. BODIPY FL product fluorescence interference. inhibition, % at 12.2 µM. 8.5% of 2,000 active;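 active means average inhibition above the solvent-only control mean plus 3 SD, cut at about 6% in these data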
Large screens that a line does not name were inactive (follow-up assays come after a bar, where shown).

CCNC(=O)C[C@@H]1CC[C@H]2[C@H](COc3ccc(NC(=O)c4ccccc4)cc3C(=O)N2C)O1	none (no result: Neddyl block, DAGLB inh, NadD inh, HGIII-sPLA2 inh)
Cc1ncc(CN2CCCC(C(=O)Nc3ccc(-c4ccco4)cc3)C2)n1C (configuration not stated)	none
CC1CCCCC1NC(=O)CCn1c(=S)[nH]c2ccccc2c1=O (configuration not stated)	HGIII-sPLA2 inh 21.0 (no result: ARNT TACC3 PPI) | sPLA2 confirm 19.5 | 535nm interf inactive
Cc1cc(C(=O)OCC(=O)Nc2cccc(S(=O)(=O)N(C)C)c2)c2ccccc2n1	none
C[C@@H]1CN([C@H](C)CO)C(=O)c2cc(NC(=O)c3ccncc3)ccc2O[C@@H](C)CCCCO[C@H]1CN(C)S(=O)(=O)c1cccs1	none (no result: Neddyl block, DAGLB inh, NadD inh, HGIII-sPLA2 inh)
O=C(C[C@H]1CC[C@@H](NC(=O)Nc2ccccc2)[C@H](CO)O1)NCc1cccc(F)c1	none (no result: Neddyl block, DAGLB inh, NadD inh, HGIII-sPLA2 inh)
CN1CCN(CC(=O)Nc2ccccc2C(F)(F)F)CC1	HGIII-sPLA2 inh 22 | sPLA2 confirm inactive | 535nm interf inactive
CC(C)CC#Cc1ccc2c(c1)O[C@H](CN(C)C(=O)C1CCCCC1)[C@@H](C)CN([C@@H](C)CO)S2(=O)=O	none (no result: Neddyl block, DAGLB inh, NadD inh, HGIII-sPLA2 inh)
CCCCc1n[nH]c(=S)n1Cc1ccc(Cl)cc1	HGIII-sPLA2 inh 20 (no result: ARNT TACC3 PPI) | sPLA2 confirm 26 | 535nm interf inactive
COc1cccc(CNC(=O)[C@H]2CCCN2C(=O)[C@H]2CCCN2C(=O)c2ccc(C)cc2)c1	HGIII-sPLA2 inh 22 (no result: Neddyl block, DAGLB inh, ARNT TACC3 PPI, NadD inh) | sPLA2 confirm inactive | 535nm interf inactive
O=C(Nc1ccccc1-c1ccccc1)C1CCCC1	HGIII-sPLA2 inh 19.8 | sPLA2 confirm inactive | 535nm interf inactive
C[C@@H]1CN([C@@H](C)CO)S(=O)(=O)c2ccc(/C=C/c3ccccc3)cc2O[C@H]1CN(C)C(=O)c1ccccc1	none (no result: Neddyl block, DAGLB inh, NadD inh, HGIII-sPLA2 inh)
CCC(=O)Nc1ccc2c(c1)C(=O)N(C)C[C@@H](OC)[C@@H](C)CN(CC1CCOCC1)[C@@H](C)CO2	none (no result: Neddyl block, DAGLB inh, NadD inh, HGIII-sPLA2 inh)
Cc1ccc2nc(Cl)c(/C=N/NC(=O)[C@H]3C[C@@H]3c3ccccc3)cc2c1	none (no result: ARNT TACC3 PPI)
N#Cc1ccc(C(=O)Nc2nc3ccccc3[nH]2)cc1	HGIII-sPLA2 inh 23 | sPLA2 confirm inactive | 535nm interf inactive
CCCP(=O)(CCC)CCP(=O)(c1ccccc1)c1ccccc1	HGIII-sPLA2 inh 19.9 | sPLA2 confirm inactive | 535nm interf inactive
CCC(Sc1nc2ccccc2s1)C(=O)Nc1nnc(C)s1 (configuration not stated)	HGIII-sPLA2 inh 19 | sPLA2 confirm inactive | 535nm interf inactive
Cc1cc(C)c(S(=O)(=O)n2nc(C)c(Br)c2C)c(C)c1	HGIII-sPLA2 inh 19 | sPLA2 confirm inactive | 535nm interf inactive
CC(C)CCNC(=S)Nc1ccc2nc3n(c(=O)c2c1)CCCCC3	HGIII-sPLA2 inh 19.9 | sPLA2 confirm inactive | 535nm interf inactive
O=c1oc(-c2ccc(Cl)c(Cl)c2)nn1-c1ccc(C(F)(F)F)cn1	HGIII-sPLA2 inh 30 (no result: DAGLB inh, ARNT TACC3 PPI) | sPLA2 confirm 23 | 535nm interf 7.8
C[C@H](CO)N1C[C@H](C)[C@H](CN(C)S(C)(=O)=O)OCCCC[C@H](C)Oc2ccc(N(C)C)cc2C1=O	none (no result: Neddyl block, DAGLB inh, NadD inh, HGIII-sPLA2 inh)
O=C(Nc1nc2ccccc2[nH]1)c1ccc(F)c(S(=O)(=O)N2CCOCC2)c1	HGIII-sPLA2 inh 21 | sPLA2 confirm inactive | 535nm interf inactive
COc1ccc(S(=O)(=O)N(C)C[C@@H]2Oc3ccc(NC(=O)Nc4c(C)noc4C)cc3C(=O)N([C@@H](C)CO)C[C@@H]2C)cc1	none (no result: Neddyl block, DAGLB inh, NadD inh, HGIII-sPLA2 inh)
COc1ccccc1NS(=O)(=O)c1ccc(N/N=C/c2ccccc2OCC(=O)O)c([N+](=O)[O-])c1	none
COc1ccc2cc(C3(C)NC(=O)N(CC(=O)Nc4c(C)n(C)n(-c5ccccc5)c4=O)C3=O)ccc2c1 (configuration not stated)	HGIII-sPLA2 inh 21 | sPLA2 confirm inactive | 535nm interf inactive
CCOC(=O)NC(=O)C(=CNc1ccccc1OC)C(=O)NC(=O)OCC	HGIII-sPLA2 inh 21 (no result: ARNT TACC3 PPI) | sPLA2 confirm inactive | 535nm interf inactive
Cc1ccc(S(=O)(=O)c2c(N)n(CCCN(C)C)c3nc4ccccc4nc23)cc1	none (not shown: Neddyl block)
O=C(Nc1nnc(-c2ccccc2F)s1)C1CCN(S(=O)(=O)c2ccc(Cl)cc2)CC1	HGIII-sPLA2 inh 23 | sPLA2 confirm inactive | 535nm interf inactive
CC1CCN(CCCCOc2cccc(Br)c2)CC1	none
CN1C(=O)c2cc(NC(=O)C3CCCCC3)ccc2OC[C@@H]2O[C@H](CC(=O)NC3CCCC3)CC[C@H]21	none (no result: Neddyl block, DAGLB inh, NadD inh, HGIII-sPLA2 inh)
CC(C)C(=O)Nc1ccc(NC(=S)NC(=O)c2ccc([N+](=O)[O-])cc2)cc1	none
O=C(O)c1cccc(C(=O)c2cccc(C(=O)O)c2)c1	none
O=C(CCn1cnc2ccccc21)N/N=C/c1ccc(O)cc1	none (no result: ARNT TACC3 PPI)
O=C(CCc1ccccc1)NC(c1cccs1)c1cc(Cl)c2cccnc2c1O (configuration not stated)	HGIII-sPLA2 inh 22.9 | sPLA2 confirm inactive | 535nm interf inactive
Cc1ccc(C)c(OCc2n[nH]c(=S)o2)c1	HGIII-sPLA2 inh 24 | sPLA2 confirm inactive | 535nm interf inactive
COc1cc(OC)cc(-c2c(-c3cccs3)c3cc(-c4ccc5[nH]ccc5c4)ccc3n2C)c1	HGIII-sPLA2 inh 20 | sPLA2 confirm 37 | 535nm interf 8.7
C[C@@H]1CN([C@@H](C)CO)C(=O)c2cccc(NC(=O)Nc3ccccc3)c2O[C@@H]1CN(C)S(=O)(=O)c1ccc(Cl)cc1	none (no result: Neddyl block, DAGLB inh, NadD inh, HGIII-sPLA2 inh)
CO[C@@H]1CC[C@@H]2CCN(C)C(=O)C[C@@H](c3ccccc3)CN(C)C(=O)c3cc(C#N)ccc3OC[C@@H]1O2	none (no result: Neddyl block, DAGLB inh, NadD inh, HGIII-sPLA2 inh)
COc1cc(O)c2c(=O)c3c(O)ccc(O)c3oc2c1	HGIII-sPLA2 inh 22.1 | sPLA2 confirm inactive | 535nm interf inactive
C/C(=N\OCC(=O)Nc1nc2ccccc2s1)c1ccccc1	HGIII-sPLA2 inh 19.3 | sPLA2 confirm inactive | 535nm interf inactive
Cn1c2ccccc2c(=O)c2cc(C#Cc3cccc(N)c3)ccc21	none (no result: HGIII-sPLA2 inh)
CCOC(=O)C(C(=O)OCC)c1cc(Br)c2noc3c2c1C(=O)c1ccccc1-3	none
C[C@H]1CN([C@@H](C)CO)C(=O)c2cc(C#CC3CC3)cnc2O[C@@H]1CN(C)S(=O)(=O)c1cccc(F)c1	none (no result: Neddyl block, DAGLB inh, NadD inh, HGIII-sPLA2 inh)
O=C(NNC(=O)c1ccc2ccccc2c1)Nc1ccc(F)cc1	none
